Inhibition data for one compound are collected here from ChEMBL document CHEMBL1961873, “Compounds: GSK PKIS; Assays: Nanosyn kinase panel” (2012).

The target in assay [1] is T1, Inhibitor of nuclear factor kappa-B kinase subunit epsilon (Homo sapiens) (UniProt Q14164).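 Further: reported values are averaged percent inhibition figures against human IKKε.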
T1 sequence (whole entry): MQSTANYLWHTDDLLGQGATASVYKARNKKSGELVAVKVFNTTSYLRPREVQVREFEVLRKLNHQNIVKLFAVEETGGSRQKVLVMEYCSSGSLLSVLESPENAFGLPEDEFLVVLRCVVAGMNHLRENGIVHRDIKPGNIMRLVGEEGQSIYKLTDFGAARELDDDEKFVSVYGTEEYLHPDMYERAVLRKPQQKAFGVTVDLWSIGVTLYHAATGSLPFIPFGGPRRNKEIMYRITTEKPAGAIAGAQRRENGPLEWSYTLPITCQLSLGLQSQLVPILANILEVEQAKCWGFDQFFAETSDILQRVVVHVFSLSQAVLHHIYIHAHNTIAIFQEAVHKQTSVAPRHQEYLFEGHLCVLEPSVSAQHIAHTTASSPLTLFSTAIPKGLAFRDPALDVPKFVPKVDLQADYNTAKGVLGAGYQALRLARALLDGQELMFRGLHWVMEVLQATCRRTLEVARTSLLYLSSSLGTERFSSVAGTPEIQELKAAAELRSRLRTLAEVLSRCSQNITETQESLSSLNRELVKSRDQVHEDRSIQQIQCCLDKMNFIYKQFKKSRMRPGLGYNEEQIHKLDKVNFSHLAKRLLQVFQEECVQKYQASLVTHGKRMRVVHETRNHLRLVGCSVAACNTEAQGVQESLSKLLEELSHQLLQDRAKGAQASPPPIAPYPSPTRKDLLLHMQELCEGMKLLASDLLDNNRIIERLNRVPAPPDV
Conditions: at 1 µM.

The target of assay [2] is T2, Serine/threonine-protein kinase Nek1 (Homo sapiens) (UniProt Q96PY6).
T2 sequence (whole entry): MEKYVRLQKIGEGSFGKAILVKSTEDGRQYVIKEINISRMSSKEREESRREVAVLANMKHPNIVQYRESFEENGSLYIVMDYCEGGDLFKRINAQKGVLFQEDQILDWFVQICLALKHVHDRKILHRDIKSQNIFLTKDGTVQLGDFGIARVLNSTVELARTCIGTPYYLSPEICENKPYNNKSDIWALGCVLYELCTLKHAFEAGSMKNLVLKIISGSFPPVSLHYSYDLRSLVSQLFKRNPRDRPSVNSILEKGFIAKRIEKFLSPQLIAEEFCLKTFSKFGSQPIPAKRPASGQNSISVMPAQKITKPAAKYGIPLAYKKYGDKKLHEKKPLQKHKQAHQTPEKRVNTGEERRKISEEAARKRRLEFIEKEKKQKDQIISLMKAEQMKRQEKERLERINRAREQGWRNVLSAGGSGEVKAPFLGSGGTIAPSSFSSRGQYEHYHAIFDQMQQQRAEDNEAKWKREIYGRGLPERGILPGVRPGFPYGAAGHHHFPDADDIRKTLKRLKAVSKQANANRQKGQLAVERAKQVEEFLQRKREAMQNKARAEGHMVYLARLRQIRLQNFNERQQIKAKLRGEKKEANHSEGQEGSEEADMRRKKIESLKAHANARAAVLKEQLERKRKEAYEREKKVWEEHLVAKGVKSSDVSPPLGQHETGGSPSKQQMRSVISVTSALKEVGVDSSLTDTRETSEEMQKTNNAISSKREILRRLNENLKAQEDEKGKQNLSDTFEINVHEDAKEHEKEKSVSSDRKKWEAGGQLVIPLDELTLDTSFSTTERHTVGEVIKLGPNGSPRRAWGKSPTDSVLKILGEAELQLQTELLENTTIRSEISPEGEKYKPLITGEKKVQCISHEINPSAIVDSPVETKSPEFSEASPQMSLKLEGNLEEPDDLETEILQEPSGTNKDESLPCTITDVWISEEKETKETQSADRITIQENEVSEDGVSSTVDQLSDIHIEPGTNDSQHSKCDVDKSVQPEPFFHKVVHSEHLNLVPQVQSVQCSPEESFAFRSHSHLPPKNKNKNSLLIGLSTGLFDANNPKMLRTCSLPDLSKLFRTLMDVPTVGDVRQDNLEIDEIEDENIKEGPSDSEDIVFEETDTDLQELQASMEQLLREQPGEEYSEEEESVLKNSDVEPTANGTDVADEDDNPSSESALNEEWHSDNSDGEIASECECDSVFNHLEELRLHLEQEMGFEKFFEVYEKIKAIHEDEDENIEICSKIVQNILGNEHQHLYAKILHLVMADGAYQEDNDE
Conditions: at 0.1 µM.

In assay [3] the target is T2, Serine/threonine-protein kinase Nek1 (Homo sapiens). The settings on record: at 1 µM.
For assay [4], the target named is T3, Serine/threonine-protein kinase Nek2 (Homo sapiens) (UniProt P51955).
T3 sequence (whole entry): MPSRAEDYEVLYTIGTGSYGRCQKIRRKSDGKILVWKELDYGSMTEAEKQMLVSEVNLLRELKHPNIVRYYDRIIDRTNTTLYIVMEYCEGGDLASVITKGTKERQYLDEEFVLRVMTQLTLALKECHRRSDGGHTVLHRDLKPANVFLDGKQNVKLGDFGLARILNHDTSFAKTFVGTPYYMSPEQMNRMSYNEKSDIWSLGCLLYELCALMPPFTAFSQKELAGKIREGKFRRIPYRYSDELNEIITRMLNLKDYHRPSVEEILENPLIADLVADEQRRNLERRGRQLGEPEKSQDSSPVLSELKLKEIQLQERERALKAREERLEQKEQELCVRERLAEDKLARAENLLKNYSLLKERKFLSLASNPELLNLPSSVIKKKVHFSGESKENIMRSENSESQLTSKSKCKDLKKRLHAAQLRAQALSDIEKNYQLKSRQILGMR
Conditions: at 0.1 µM.

Assay [5] concerns the target T3, Serine/threonine-protein kinase Nek2 (Homo sapiens). The settings on record: at 1 µM.
Assay [6] concerns the target Serine/threonine-protein kinase Nek6 (Homo sapiens) (UniProt Q9HC98). The settings on record: at 0.1 µM.
The target is the same in assay [7]. Conditions: at 1 µM.
The target in assay [8] is Serine/threonine-protein kinase Nek7 (Homo sapiens) (UniProt Q8TDX7). The settings on record: at 0.1 µM.
The target is the same in assay [9]. Conditions: at 1 µM.
The target in assay [10] is T4, Serine/threonine-protein kinase Nek9 (Homo sapiens) (UniProt Q8TD19).
T4 sequence (whole entry): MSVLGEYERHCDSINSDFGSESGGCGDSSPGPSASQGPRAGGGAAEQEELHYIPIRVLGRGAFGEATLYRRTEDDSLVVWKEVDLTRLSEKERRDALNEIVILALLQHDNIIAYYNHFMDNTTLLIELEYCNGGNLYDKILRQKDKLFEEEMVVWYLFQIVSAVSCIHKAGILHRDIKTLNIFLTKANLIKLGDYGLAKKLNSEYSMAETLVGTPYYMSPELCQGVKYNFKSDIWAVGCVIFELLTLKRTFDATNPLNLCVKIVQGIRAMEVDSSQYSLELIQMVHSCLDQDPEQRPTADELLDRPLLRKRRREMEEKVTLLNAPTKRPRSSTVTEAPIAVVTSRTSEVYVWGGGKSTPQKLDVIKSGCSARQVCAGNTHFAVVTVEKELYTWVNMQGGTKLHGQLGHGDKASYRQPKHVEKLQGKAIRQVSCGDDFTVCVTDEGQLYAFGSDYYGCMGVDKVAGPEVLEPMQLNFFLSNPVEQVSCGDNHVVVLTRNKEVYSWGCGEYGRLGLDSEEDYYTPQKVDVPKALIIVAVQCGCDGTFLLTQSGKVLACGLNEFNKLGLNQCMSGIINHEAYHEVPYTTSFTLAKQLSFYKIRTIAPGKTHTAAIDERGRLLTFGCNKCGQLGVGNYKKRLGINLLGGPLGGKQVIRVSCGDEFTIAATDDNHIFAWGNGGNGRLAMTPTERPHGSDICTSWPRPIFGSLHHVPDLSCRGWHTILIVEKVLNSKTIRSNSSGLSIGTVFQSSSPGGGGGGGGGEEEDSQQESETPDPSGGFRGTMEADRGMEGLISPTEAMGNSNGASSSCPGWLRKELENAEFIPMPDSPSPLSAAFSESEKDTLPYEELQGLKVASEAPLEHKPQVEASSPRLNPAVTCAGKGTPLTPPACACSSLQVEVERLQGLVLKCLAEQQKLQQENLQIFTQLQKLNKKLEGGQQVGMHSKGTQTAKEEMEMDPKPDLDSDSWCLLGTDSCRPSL
The settings on record: at 0.1 µM.

In assay [11] the target is T4, Serine/threonine-protein kinase Nek9 (Homo sapiens). The settings on record: at 1 µM.
Assay [12] has as its target Serine/threonine-protein kinase PLK1 (Homo sapiens) (UniProt P53350). The settings on record: at 0.1 µM.
The target is the same in assay [13]. The settings on record: at 1 µM.
Assay [14] concerns the target T5, Dual specificity protein kinase TTK (Homo sapiens) (UniProt P33981).
T5 sequence (whole entry): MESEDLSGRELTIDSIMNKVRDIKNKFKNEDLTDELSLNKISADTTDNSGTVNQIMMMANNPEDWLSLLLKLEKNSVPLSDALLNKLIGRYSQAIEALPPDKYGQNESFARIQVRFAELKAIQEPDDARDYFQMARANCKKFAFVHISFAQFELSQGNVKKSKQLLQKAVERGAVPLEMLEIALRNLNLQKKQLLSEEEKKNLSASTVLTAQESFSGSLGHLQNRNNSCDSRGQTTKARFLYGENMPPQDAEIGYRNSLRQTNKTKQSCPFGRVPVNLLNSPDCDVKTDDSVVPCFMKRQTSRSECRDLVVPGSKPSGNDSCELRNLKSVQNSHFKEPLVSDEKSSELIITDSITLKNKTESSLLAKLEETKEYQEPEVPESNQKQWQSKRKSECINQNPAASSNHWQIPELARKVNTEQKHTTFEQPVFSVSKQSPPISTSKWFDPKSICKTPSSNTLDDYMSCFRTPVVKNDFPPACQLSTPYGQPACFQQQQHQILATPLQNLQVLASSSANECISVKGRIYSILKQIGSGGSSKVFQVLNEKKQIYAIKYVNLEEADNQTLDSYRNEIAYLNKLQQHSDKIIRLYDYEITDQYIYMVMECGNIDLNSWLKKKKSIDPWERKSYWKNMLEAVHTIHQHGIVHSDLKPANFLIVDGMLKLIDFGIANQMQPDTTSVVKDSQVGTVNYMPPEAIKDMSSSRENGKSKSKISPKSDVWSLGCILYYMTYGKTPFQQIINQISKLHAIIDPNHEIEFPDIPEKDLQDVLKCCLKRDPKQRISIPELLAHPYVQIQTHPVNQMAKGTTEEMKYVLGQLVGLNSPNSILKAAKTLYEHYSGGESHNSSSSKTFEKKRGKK
Conditions: at 0.1 µM.

In assay [15] the test system is T6, Receptor-type tyrosine-protein kinase FLT3 (Homo sapiens), P36888 [D835Y].
T6 sequence (whole entry): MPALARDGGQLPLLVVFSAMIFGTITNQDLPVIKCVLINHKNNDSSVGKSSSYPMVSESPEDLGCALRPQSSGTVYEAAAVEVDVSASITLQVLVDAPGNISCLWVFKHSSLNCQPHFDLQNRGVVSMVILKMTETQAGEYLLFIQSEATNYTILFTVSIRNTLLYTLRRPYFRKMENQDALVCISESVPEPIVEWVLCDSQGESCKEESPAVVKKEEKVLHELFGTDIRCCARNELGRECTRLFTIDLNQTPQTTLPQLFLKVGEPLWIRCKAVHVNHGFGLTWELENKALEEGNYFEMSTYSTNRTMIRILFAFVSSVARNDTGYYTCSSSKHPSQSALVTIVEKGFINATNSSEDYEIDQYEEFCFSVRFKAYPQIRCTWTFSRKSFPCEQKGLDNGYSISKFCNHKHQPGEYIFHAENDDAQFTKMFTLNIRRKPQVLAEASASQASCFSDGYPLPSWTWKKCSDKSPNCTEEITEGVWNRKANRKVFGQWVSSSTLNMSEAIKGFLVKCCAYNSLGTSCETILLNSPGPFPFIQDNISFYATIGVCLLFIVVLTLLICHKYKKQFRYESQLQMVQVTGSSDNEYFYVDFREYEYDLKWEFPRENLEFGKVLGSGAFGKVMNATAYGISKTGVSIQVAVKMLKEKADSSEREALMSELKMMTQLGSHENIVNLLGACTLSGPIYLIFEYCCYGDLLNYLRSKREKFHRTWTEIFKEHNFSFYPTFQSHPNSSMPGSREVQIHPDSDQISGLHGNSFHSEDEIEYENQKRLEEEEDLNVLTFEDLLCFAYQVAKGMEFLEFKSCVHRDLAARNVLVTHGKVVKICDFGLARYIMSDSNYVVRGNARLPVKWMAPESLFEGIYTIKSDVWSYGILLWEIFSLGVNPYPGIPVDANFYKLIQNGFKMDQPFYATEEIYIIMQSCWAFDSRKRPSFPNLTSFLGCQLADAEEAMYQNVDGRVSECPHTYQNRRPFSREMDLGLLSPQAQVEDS
The settings on record: at 1 µM.

The target of assay [16] is Vascular endothelial growth factor receptor 3 (Homo sapiens) (UniProt P35916). Conditions: at 0.1 µM.
Assay [17] shares this target. The settings on record: at 1 µM.
Assay [18] addresses Macrophage colony-stimulating factor 1 receptor (Homo sapiens) (UniProt P07333). The settings on record: at 0.1 µM.
Assay [19] shares this target. The settings on record: at 1 µM.
Assay [20] deals with Tyrosine-protein kinase Fyn (Homo sapiens) (UniProt P06241). Conditions: at 0.1 µM.
Tyrosine-protein kinase Fyn (Homo sapiens), sequence (P06241 2-537 limits assumed): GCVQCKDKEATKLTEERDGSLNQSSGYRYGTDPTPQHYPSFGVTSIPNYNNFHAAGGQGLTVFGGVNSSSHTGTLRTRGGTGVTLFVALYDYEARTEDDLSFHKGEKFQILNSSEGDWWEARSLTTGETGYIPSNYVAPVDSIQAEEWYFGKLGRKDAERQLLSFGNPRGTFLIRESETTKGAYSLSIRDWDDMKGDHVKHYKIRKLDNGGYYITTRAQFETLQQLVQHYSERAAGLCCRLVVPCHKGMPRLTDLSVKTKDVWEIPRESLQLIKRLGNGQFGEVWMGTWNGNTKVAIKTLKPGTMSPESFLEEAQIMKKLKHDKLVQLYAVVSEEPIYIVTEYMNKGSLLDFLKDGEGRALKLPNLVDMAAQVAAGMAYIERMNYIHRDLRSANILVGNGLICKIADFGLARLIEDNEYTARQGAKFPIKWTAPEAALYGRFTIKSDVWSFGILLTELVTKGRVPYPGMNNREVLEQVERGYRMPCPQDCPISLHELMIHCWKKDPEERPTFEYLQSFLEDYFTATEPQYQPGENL

Macrophage colony-stimulating factor 1 receptor (Homo sapiens), sequence (P07333 whole entry): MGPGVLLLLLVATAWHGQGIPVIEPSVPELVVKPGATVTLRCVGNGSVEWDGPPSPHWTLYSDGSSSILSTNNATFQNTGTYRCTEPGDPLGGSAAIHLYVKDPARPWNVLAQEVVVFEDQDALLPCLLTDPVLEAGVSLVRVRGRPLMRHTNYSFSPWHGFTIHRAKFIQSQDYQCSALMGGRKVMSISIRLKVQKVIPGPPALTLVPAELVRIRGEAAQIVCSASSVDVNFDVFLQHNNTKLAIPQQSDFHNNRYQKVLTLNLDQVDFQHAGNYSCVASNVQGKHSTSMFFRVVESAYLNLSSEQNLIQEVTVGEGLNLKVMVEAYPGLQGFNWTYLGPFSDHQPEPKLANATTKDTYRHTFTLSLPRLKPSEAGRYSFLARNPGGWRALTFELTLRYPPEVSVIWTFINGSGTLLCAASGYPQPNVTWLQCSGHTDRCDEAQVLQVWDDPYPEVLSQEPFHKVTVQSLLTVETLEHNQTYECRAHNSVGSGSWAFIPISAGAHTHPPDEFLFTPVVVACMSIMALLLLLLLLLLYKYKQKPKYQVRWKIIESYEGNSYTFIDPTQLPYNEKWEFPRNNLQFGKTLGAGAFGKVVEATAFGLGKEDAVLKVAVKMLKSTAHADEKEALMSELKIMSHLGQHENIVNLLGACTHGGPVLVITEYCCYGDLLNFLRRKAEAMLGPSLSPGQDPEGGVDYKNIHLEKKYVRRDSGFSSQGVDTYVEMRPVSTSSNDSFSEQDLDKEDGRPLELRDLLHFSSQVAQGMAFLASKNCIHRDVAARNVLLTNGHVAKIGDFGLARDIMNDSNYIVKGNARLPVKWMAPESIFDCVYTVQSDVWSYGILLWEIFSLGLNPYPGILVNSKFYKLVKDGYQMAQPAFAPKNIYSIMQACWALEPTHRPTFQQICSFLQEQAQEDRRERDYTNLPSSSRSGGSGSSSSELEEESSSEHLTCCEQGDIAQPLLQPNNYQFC
Serine/threonine-protein kinase Nek6 (Homo sapiens), sequence (Q9HC98 whole entry): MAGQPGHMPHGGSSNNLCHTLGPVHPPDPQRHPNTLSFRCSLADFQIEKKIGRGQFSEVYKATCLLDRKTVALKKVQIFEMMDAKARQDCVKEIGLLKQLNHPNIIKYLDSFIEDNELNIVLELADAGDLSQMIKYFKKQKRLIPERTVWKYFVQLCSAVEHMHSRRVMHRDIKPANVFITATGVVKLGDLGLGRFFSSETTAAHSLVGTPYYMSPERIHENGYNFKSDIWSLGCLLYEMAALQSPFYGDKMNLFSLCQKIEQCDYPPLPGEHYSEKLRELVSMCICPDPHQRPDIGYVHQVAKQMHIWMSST
Vascular endothelial growth factor receptor 3 (Homo sapiens), sequence (P35916 whole entry): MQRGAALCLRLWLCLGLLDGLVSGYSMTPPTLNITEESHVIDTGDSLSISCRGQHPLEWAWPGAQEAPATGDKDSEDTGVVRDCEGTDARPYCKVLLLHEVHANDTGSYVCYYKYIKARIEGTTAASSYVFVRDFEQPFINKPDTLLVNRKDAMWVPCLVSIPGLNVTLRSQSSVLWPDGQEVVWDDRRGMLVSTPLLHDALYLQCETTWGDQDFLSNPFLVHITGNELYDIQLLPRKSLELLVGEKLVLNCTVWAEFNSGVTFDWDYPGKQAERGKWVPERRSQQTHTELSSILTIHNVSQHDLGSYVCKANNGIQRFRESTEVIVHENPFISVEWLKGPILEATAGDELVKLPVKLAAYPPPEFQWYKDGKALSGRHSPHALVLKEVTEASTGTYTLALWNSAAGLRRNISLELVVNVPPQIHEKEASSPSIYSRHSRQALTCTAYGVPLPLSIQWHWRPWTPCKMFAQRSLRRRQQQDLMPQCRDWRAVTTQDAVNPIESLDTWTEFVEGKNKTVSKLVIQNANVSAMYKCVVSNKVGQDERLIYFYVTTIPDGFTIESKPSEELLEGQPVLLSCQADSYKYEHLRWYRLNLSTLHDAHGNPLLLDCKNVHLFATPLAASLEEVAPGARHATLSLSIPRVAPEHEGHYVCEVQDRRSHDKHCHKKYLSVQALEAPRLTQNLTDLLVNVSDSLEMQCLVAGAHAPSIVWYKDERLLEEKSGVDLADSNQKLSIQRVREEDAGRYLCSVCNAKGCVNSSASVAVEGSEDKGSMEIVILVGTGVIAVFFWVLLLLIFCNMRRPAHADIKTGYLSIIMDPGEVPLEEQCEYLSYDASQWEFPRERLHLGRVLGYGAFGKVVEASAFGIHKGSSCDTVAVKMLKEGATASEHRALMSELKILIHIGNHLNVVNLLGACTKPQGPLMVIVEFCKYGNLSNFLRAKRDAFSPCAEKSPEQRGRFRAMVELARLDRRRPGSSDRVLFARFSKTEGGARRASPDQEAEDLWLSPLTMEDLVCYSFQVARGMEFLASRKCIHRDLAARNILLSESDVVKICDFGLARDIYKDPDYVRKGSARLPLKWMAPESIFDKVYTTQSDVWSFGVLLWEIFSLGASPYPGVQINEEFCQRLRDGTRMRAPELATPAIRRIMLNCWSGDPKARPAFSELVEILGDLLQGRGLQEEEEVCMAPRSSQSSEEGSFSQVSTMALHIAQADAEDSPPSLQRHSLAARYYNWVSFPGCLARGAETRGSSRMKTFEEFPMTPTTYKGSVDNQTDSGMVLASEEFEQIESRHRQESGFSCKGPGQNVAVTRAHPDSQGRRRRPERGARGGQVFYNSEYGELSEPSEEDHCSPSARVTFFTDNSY
Serine/threonine-protein kinase Nek7 (Homo sapiens), sequence (Q8TDX7 whole entry, looked up): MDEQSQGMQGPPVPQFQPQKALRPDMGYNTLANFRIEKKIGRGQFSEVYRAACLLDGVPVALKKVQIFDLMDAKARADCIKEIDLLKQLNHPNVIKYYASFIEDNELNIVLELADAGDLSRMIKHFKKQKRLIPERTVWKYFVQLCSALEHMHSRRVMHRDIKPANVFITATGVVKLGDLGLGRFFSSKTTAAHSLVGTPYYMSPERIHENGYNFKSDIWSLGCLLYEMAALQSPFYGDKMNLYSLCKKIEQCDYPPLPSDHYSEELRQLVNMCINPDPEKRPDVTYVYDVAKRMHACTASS
Serine/threonine-protein kinase PLK1 (Homo sapiens), sequence (P53350 whole entry): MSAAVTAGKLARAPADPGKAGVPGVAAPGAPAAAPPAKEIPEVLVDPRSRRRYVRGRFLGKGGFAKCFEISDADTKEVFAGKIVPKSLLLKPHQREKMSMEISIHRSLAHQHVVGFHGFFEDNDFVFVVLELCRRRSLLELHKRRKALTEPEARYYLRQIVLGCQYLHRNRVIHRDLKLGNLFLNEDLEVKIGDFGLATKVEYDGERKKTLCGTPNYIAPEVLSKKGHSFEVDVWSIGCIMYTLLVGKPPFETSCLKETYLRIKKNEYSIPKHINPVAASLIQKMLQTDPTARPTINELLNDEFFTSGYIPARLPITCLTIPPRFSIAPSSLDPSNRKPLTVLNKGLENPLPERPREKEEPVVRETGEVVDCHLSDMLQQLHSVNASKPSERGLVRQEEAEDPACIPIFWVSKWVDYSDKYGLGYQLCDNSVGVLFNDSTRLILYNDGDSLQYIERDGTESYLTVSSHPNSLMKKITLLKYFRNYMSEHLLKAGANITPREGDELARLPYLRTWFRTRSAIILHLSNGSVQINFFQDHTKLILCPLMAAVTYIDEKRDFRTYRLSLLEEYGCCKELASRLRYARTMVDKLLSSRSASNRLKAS

A word on the inhibition: it is how much of the control response was suppressed. Read a high inhibition as a response far below the control. As to `CN(C)c1cc2c(Nc3ccc4c(cnn4Cc4ccccc4)c3)ncnc2cn1`, the inhibition turned out to be 3.38% in [1]; 0.59% in [2]; 2.49% in assay [3]; 3.29% in assay [4]; 3.45% in assay [5]; 0.57% in assay [6]. Besides, the inhibition in assay [7] worked out at 2.34%; in assay [8] it was 1.52%; in assay [9], 1.66%; in [10] it was 6.89%; in [11], 6.27%; in assay [12], 3.14%. The inhibition was found to be 3.09% in assay [13]; 5.61% in assay [14]; 1.61% in assay [15]; 2.71% in assay [16]; 2.4% in [17]; 1.36% in assay [18]. Moreover, the inhibition is 3.34% in assay [19] and 3.84% in [20].
